Assay outcomes from PubChem.
PKM2 act – qHTS Assay for Activators of Human Muscle isoform 2 Pyruvate Kinase; Pyruvate kinase PKM (Homo sapiens), P14618; purified PKM2, Kinase-Glo ATP luminescence, activation; response scale: 0% is enzyme alone, no compound; 260,000 tested, 0.34% active; Potency, µM (highest dose often 57.5 µM), hits mostly activators; further: nearly all actives have a fitted effect of over 55% in size
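Purified hPK-M2 (>95% pure) converted ADP (0.1 mM final) to ATP with 0.5 mM PEP in 50 mM imidazole pH7.2, KCl, MgCl2, Tween 20, BSA; 1 h at room temperature. ATP detected by Kinase-Glo luminescence.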
aGal spleen mod – qHTS Assay for Inhibitors and Activators of Human alpha-Galactosidase From Spleen Homogenate; 240,000 tested, 0.008% active; Potency, µM (doses to about 80 µM), hits mostly inhibitors; human spleen homogenate, 4MU-alpha-Gal fluorescence, 40 min; Alpha-galactosidase A (Homo sapiens), P06280; AID 2107, 2009
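Human spleen homogenate (1 ug) as enzyme source, 4-methylumbelliferyl-alpha-D-galactopyranoside 1 mM final, citrate/phosphate pH 5.0 with 0.01% Tween-20. Compounds 40 min at 37C, NaOH/glycine stop; fluorescence Ex 365/Em 440, Hill-fit AC50.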
HttQ103 aggreg – qHTS Multiplex Assay to Identify Dual Action Probes in a Cell Model of Huntington: Aggregate Formation (GFP); PC12 HttQ103-GFP aggregates, Acumen cytometry, 40 h; Potency, µM (highest dose often 46.1 µM), usual class: inhibitors; 220,000 tested, 1.1% active; AID 1688, 2009; further: nearly all actives have a fitted effect of over 60% in size
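Read-out: GFP aggregate count by laser scanning cytometer (488 nm excitation, 500-530 nm emission, 1–25 µm objects >6 SD above background). Cells: PC12, inducible HTTex1-Q103-GFP, 100 nM tebufenozide; compounds titrated.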
GLA inh pH 4.5 – qHTS Assay for Inhibitors of Human alpha-Galactosidase at pH 4.5; 230,000 tested, under 10 active; purified enzyme, 4-MU-alpha-Gal fluorescence, pH 4.5; Alpha-galactosidase A (Homo sapiens), P06280; activity change, negative = inhibition, % at 105 µM
Target sequence (P06280 whole entry, looked up): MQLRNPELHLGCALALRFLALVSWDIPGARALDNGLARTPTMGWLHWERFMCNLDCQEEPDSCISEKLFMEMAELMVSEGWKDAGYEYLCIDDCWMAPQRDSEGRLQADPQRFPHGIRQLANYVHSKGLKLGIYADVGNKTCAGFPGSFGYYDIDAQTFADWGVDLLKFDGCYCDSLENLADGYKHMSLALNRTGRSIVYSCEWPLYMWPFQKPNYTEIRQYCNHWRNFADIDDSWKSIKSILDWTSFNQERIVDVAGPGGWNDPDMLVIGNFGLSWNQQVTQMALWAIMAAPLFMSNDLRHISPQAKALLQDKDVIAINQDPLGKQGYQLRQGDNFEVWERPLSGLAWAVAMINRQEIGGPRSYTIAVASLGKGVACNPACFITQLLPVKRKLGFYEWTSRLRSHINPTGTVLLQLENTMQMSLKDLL
HTT cytoprotect – qHTS Multiplex Assay to Identify Dual Action Probes in a Cell Model of Huntington: Cytoprotection (ATP). PC12 HTT-Q103 induced, cytoprotection, ATP luminescence, 40 h. Potency, µM (titrated, usually from 56.4 µM), hits mostly activators. 230,000 tested, 0.14% active. AID 1471, 2008; further: nearly all actives have a fitted effect of over 45% in size
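PC12 cells with ecdysone-inducible HTT exon 1 Q103-GFP, induced with 100 nM tebufenozide and co-treated with library compounds in a dose series (1536-well, 1500 cells/well). Cytoprotection read as ATP content by ATPlite luminescence.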
Numbers stand for hits; . = inactive; ? = inconclusive; / = not tested or not shown; [ ] = remark or other dose. Shown are actives, neighbours in structure and some others; about 1.2% of the full set was active somewhere. The call rests on the fitted dose curve; in most records, active means well fitted curve in the direction sought with a large enough effect; inconclusive means small, poorly fitted or top-dose-only effect, or another doubt; inactive means no such curve, though single readings can be large; an effect the other way counts as inactive or inconclusive.

SMILES	PKM2 act	aGal spleen mod	HttQ103 aggreg	GLA inh pH 4.5	HTT cytoprotect
NC(=O)NC(N)=O	/	.	/	/	.
COc1ccc(N2C(=O)CC(Sc3nc4ccccc4s3)C2=O)cc1 (configuration not stated)	.	.	32µM	.	.
COc1ccc(C2=NOC(C(=O)Nc3cc(C)on3)C2)cc1OC (configuration not stated)	3.55µM	.	.[9.22 µM]	.	.[10 µM]
COc1cc2[nH]c3c(N4CCN(c5ccccn5)CC4)ncnc3c2cc1OC	.	.	20µM	.	.[0.074 µM]
O=C(O)CCCCn1cnc2c(=S)nc[nH]c21	/	/	/	/	.[10 µM]
C=CCOC(=O)N[C@H](/C(C(=O)OC)=C(\C)NCc1ccccc1)c1cccc(C(F)(F)F)c1	/	.	/	.	?
Cc1c(C)c2c(c(C)c1O)CCC(C)(COc1ccc(Cc3sc(=O)[nH]c3O)cc1)O2 (configuration not stated)	/	.	/	.	.
COCCOC(=O)c1[nH]c2c(c1C)C(=O)CC(c1ccco1)C2 (configuration not stated)	?	.	.	.	.
Cn1cc(C=C2C(=O)CC(C)(C)CC2=O)c2ccccc21	.	.	0.025µM	.	/
c1ccc(Cn2ncc3c(NCc4ccco4)ncnc32)cc1	14µM	.	.	.	.
COc1cccc(NC(=O)CSC2=C(C#N)C(c3ccco3)C3=C(CCCC3=O)N2)c1 (configuration not stated)	0.794µM	.	.	.	.
CC12CCC(/C(=N/O)C1=O)C2(C)C (configuration not stated)	/	.	/	/	/
CCOc1ccc(NC2=C(Cl)C(=O)N(Cc3ccccc3)C2=O)cc1	.	.	.	.	.
O=C(c1ccccc1)N1N=C(c2ccccc2)CC1c1ccccc1O (configuration not stated)	.	.	.[9.22 µM]	.	.
COc1ccc(C(=C2C(=O)Nc3ccccc32)c2ccc(OC)cc2)cc1	/	.	/	/	/
CC12C=C(/C=C/c3ccccc3)C(C)(C1)C(c1ccccc1)CC2=O (configuration not stated)	/	.[17.5 µM]	/	/	.[10 µM]
Cc1ccc(Nc2c(-c3ccccn3)nc3cccc(C)n23)cc1	.	.	7.9µM	.	.
Cc1ccc(C(=O)Nc2nc(=O)n(C(=O)c3ccccc3C)s2)cc1	.	.	/	.	18µM
CC(=O)Nc1ccc(S(=O)(=O)N2CCN=C2SCc2ccc(C)cc2)cc1	.	/	/	/	/
C(=N\Nc1nc2ccccc2[nH]1)/c1ccccn1	.	.	7.1µM	.	.
CCCn1c(SCC(=O)c2ccc(CC)cc2)n[nH]c1=O	.	.	0.89µM	.	?
COc1ccc(NC(=O)c2cn(-c3ccccc3)nc2-c2ccncc2)cc1	.	.	.	.	.
O=C(Cn1ncc2c3ccccc3n(Cc3ccccc3F)c2c1=O)N1CCN(c2ccccn2)CC1	.	/	/	/	/
Cc1ccc(CN2C(=O)CCSc3ccc(Cl)cc32)cc1	.	.	.	.	.
CN(C(=O)c1cccs1)c1ccc(OCC(=O)Nc2ccc(C(=O)O)cc2)cc1	.	.	?	.	0.891µM
SMILES	PKM2 act	aGal spleen mod	HttQ103 aggreg	GLA inh pH 4.5	HTT cytoprotect
O=S(=O)(O)c1cc(O)c2c(N=Cc3ccccc3O)cc(S(=O)(=O)O)cc2c1	/	/	/	/	.[10 µM]
CC(C)NC(=O)NC(=O)CSc1ncc(C(F)(F)F)cc1Cl	14µM	.	.	.	.[10 µM]
O=[N+]([O-])c1ccc(Sc2cccc[n+]2[O-])c2nonc12	.	.	1.1µM	.	.[10 µM]
CCCCNC(=O)C(c1ccc(OCC(=O)OC)c(C(=O)OC)c1)N(Cc1ccccn1)C(=O)CCCCCN1C(=O)NC(c2ccc(-c3ccccc3)cc2)C(C(=O)OCc2ccccc2)=C1C (configuration not stated)	.	.	/	.	.
CN1/C(=C\C(=O)C[n+]2ccc(C(=O)c3ccccc3)cc2)C(C)(C)c2ccccc21	.	.	13µM	.	.[10 µM]
O=C(N/N=C/c1cc2c3c(c1O)CCCN3CCC2)c1ccccc1O	.	.	0.89µM	.	/
c1ccc2c(c1)ncn2Cc1nnc2sc(-c3ccncc3)nn12	8.9µM	.	.	.	.[10 µM]
Cc1cc(C)c(C#N)c(SCC(=O)Nc2nonc2N)n1	14.1µM	/	/	/	/
Cc1cc(-c2ccccc2)n(-c2cc(N/N=C/c3ccccc3O)ncn2)n1	.	.	8.9µM	.	.[10 µM]
Cc1cc2ccc(=O)oc2cc1OC[C@@H](O)C(C)(C)O	/	?	/	?	.[1.9 µM]
Cn1nc(C(F)(F)F)c(C#N)c1N1CCN(c2ccccn2)CC1	.	.	.	.	.
Cc1cc(C(=O)CSc2nnnn2-c2ccccc2)c(C)n1-c1ccc2c(c1)OCO2	.	.	.	.	/
Clc1ccc(Cn2ncc3c(N4CCCC4)ncnc32)cc1	.	.	.	.	.
CC(=O)OCC(=O)[C@@]1(O)CCC2C3CC(C)C4=CC(=O)C=CC4(C)C3C(O)CC21C (some centres not stated)	/	.	/	.	/
CC(C)NC(=O)c1cc(C(=O)c2cc(Cl)ccc2O)coc1=N	.	.	7.94µM	.	.
O=C1C2=CC[C@H]3C(=O)N(C[C@@H]4CCCO4)C(=O)[C@@H]3[C@@H]2[C@H](O)[C@@H]2O[C@H]12	/	.[17.5 µM]	/	/	1.4µM
COc1cccc(CN2CC34CC(c5ccc(C(C)=O)cc5)C(CC3S2(=O)=O)O4)c1 (configuration not stated)	/	.	/	/	/
Brc1ccc2ncnc(NCc3ccco3)c2c1	.	.	8.9µM	.	.
O=C1NC(c2ccc(Cl)cc2)Oc2ccccc21 (configuration not stated)	.	/	/	/	/
CC(=O)Oc1ccc(C(=C2CCCCC2)c2ccc(OC(C)=O)cc2)cc1	/	.	.	/	.
Cc1c(O)c2c3c(cccc3c1O)C(=O)N(c1ccccc1)C2=O	.	.	20µM	.	/
Cc1ccc(NC(=O)CSc2nnc(-c3ccccn3)n2C)cc1	.	.	2.8µM	.	.
Cc1ccccc1N=Nc1ccc(O)c2ncccc12	.	.	2.5µM	.	.[10 µM]
CCCS(=O)(=O)c1nnnn1-c1cccc(OC)c1	.	.	3.5µM	.	.
CCCn1c(SCC(=O)c2cc(C)n(-c3ccc4c(c3)OCO4)c2C)n[nH]c1=O	.	.	.	.	3.5µM
CC(C)=CCC/C(C)=C/CO/N=C1/C[C@@H](O)[C@@H](O)[C@@H]2[C@@H]3C(=O)N(C[C@@H]4CCCO4)C(=O)[C@H]3CC[C@H]12	/	.[17.5 µM]	/	/	?
COC(=O)N1CCC2(CC1)CCN(c1ncccn1)CC2	/	.	/	/	?
CC(C)c1ccc(N2C(=O)CC(Sc3nc4ccccc4o3)C2=O)cc1 (configuration not stated)	?	.	3.5µM	.	.
Cn1c(SCc2ccc(Br)cc2)nc2c(c1=O)SCC2	.	.	?	.	.
